Data taken from article PMC7862700, “An all-to-all approach to the identification of sequence-specific readers for epigenetic DNA modifications on cytosine”.

Assays:
Assay in all cases: DAPPL (digital affinity profiling via proximity ligation, sequencing); 10 mM Tris-HCl pH 7.5, 50 mM NaCl, 1 mM DTT, 4% glycerol, room temperature, 30 min; GST-TFs on glutathione beads, 16-mer random dsDNA library, 0.1% formaldehyde crosslink after washing; high values mean tight binding
FLI1 = molecular target: T1, FLI1 (Homo sapiens, UniProt Q01543 1-452); conditions: protein: recombinant; tags: N-terminal GST; dsDNA, one strand shown
T1 sequence: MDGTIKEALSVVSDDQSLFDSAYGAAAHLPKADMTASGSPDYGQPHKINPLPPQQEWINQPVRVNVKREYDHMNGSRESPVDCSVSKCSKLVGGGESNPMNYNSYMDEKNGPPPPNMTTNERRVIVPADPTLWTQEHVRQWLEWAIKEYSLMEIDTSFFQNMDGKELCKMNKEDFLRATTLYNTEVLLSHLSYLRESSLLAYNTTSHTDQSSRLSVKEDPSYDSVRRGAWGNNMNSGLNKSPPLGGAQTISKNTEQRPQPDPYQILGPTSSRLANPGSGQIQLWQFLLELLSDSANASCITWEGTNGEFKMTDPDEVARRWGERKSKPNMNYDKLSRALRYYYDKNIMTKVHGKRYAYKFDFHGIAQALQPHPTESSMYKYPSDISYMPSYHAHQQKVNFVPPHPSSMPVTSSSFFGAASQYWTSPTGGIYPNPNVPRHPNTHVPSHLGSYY
In short: (§1)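 After expression in yeast as GST fusions, human transcription factors were bound to glutathione beads, DNA-barcoded and mixed with a tag-only sample. The pools were incubated with 200 nmole of a 16-mer random double-stranded DNA library in Tris/NaCl/DTT/glycerol buffer (30 min, room temperature), washed and crosslinked with 0.1% formaldehyde. Proximity ligation with BsaI/T4 ligase ran for 1 h at 37 °C, before PCR amplification and sequencing on an Illumina NextSeq500. Binding signal is a hexamer's read frequency for a factor divided by its frequency for the tag-only sample.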

ELK1 = molecular target: T2, ELK1 (Homo sapiens, UniProt P19419 1-428); conditions: protein: recombinant; tags: N-terminal GST; dsDNA, one strand shown
T2 sequence: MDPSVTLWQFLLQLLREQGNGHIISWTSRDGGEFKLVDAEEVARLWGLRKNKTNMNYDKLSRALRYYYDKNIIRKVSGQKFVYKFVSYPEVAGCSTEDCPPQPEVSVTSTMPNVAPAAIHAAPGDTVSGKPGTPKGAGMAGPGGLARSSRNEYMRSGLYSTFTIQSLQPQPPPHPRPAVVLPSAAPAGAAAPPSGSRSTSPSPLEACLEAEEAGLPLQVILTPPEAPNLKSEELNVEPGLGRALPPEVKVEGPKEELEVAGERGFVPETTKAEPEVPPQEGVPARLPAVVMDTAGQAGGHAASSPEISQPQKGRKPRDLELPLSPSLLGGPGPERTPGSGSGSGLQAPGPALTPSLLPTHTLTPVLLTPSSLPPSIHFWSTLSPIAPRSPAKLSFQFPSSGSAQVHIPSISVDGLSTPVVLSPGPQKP
In short: as §1

GABPA = molecular target: T3, GABPA (Homo sapiens, UniProt Q06546 1-454); conditions: protein: recombinant; tags: N-terminal GST; dsDNA, one strand shown
T3 sequence: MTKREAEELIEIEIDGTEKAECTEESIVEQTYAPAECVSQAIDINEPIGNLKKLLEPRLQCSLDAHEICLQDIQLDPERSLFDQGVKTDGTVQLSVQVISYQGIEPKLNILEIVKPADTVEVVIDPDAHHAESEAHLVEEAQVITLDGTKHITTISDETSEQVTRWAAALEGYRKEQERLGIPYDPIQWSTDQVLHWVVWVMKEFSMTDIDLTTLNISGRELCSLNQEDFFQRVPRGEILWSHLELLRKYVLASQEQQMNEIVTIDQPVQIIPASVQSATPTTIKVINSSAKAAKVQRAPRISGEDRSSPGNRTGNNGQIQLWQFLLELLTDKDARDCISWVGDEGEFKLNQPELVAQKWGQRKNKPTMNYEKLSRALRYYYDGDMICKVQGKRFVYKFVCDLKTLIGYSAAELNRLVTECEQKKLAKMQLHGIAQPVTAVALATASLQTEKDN
In short: as §1

ERG = molecular target: T4, ERG (Homo sapiens, UniProt P11308 1-479); conditions: protein: recombinant; tags: N-terminal GST; dsDNA, one strand shown
T4 sequence: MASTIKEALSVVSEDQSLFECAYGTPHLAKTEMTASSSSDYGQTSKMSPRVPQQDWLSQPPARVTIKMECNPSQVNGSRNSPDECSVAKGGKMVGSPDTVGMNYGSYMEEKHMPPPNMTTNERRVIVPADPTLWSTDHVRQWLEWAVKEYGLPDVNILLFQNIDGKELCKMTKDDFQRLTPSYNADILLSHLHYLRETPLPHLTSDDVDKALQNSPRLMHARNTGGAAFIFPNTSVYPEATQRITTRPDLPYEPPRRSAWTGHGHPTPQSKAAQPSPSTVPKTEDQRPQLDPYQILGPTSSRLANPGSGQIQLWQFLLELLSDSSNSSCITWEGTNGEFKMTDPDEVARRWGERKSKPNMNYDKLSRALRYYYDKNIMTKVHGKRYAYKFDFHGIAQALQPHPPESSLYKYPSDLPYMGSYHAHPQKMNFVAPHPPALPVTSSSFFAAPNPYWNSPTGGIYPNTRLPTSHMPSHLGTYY
In short: as §1

ELF1 = ELF1 (Homo sapiens, UniProt P32519 1-619); conditions: protein: recombinant; tags: N-terminal GST; dsDNA, one strand shown
Chain of ELF1 (P32519 whole entry): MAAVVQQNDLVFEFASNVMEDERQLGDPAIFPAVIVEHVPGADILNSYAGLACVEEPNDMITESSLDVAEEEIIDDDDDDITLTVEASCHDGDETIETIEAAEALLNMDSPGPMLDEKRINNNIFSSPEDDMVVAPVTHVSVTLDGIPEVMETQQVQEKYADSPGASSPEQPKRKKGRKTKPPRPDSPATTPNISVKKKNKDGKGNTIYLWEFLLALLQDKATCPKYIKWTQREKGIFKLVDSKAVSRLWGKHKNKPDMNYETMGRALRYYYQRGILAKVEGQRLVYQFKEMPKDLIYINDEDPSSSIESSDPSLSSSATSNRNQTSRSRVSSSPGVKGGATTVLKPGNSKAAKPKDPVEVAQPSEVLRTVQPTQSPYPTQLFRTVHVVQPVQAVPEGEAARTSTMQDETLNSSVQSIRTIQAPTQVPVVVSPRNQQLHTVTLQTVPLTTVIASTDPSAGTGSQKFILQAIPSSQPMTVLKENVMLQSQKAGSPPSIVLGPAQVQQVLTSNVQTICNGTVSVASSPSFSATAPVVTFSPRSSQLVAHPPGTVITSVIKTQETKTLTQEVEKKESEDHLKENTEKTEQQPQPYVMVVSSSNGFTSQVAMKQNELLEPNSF
In short: as §1

EHF = molecular target: T5, EHF (Homo sapiens, UniProt Q9NZC4 1-300); conditions: protein: recombinant; tags: N-terminal GST; dsDNA, one strand shown
T5 sequence: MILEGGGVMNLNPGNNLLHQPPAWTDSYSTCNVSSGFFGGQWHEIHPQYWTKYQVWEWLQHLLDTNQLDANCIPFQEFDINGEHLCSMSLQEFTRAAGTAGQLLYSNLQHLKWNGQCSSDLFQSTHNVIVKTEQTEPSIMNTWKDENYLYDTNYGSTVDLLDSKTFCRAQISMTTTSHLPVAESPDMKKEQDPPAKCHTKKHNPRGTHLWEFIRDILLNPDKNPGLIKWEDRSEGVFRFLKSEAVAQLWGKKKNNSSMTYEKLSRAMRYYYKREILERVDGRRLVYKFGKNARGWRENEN
In short: as §1

SPI1 = SPI1 (Homo sapiens, UniProt P17947 1-270); conditions: protein: recombinant; tags: N-terminal GST; dsDNA, one strand shown
In short: as §1

SPIB = SPIB (Homo sapiens, UniProt Q01892 1-262); conditions: protein: recombinant; tags: N-terminal GST; dsDNA, one strand shown
Chain of SPIB (Q01892 whole entry): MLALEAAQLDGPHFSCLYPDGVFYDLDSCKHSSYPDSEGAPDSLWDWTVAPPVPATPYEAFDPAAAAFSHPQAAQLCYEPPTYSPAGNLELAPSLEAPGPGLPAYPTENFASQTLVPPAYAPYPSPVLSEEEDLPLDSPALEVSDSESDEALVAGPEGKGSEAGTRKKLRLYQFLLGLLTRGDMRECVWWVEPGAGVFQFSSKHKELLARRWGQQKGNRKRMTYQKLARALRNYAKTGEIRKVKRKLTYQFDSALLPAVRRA
In short: as §1

ELK3 = molecular target: T6, ELK3 (Homo sapiens, UniProt P41970 1-407); conditions: protein: recombinant; tags: N-terminal GST; dsDNA, one strand shown
T6 sequence: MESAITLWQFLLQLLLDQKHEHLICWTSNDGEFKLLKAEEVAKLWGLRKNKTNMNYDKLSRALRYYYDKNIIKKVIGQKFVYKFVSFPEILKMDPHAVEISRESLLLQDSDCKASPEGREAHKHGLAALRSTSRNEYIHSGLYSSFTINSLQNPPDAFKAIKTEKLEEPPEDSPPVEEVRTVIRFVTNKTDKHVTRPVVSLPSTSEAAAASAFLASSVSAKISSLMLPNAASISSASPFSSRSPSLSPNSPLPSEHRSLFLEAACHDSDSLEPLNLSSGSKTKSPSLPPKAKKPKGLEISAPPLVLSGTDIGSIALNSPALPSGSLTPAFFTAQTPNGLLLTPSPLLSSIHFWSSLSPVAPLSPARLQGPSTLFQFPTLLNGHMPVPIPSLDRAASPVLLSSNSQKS
In short: as §1

FEV = molecular target: T7, FEV (Homo sapiens, UniProt Q99581 1-238); conditions: protein: recombinant; tags: N-terminal GST; dsDNA, one strand shown
T7 sequence: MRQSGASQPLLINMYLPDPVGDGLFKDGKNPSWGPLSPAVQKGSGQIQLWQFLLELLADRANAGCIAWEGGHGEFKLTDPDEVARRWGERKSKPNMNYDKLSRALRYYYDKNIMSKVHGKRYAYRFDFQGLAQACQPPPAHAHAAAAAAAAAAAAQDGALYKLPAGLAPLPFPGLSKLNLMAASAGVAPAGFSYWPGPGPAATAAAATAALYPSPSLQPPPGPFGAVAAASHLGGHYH
In short: as §1

ETV5 = ETV5 (Homo sapiens, UniProt P41161 1-510); conditions: protein: recombinant; tags: N-terminal GST; dsDNA, one strand shown
Chain of ETV5 (P41161 whole entry): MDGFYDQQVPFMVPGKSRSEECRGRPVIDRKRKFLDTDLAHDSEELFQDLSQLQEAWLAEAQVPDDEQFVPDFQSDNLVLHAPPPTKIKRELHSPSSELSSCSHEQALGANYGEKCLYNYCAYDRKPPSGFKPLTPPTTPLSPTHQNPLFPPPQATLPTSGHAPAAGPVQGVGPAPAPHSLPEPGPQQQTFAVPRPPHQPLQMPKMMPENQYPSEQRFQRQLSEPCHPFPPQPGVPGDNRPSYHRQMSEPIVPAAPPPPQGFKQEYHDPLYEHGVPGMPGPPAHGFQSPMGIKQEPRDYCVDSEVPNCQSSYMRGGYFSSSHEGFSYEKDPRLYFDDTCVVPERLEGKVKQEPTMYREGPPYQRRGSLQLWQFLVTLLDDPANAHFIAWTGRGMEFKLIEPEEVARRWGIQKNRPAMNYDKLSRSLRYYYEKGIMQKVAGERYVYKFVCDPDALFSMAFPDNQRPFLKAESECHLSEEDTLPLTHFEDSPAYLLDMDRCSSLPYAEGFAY
In short: as §1

HSF1 = HSF1 (Homo sapiens, UniProt Q00613 1-529); conditions: protein: recombinant; tags: N-terminal GST; chain copies: 3; dsDNA, one strand shown
Chain of HSF1 (Q00613 whole entry): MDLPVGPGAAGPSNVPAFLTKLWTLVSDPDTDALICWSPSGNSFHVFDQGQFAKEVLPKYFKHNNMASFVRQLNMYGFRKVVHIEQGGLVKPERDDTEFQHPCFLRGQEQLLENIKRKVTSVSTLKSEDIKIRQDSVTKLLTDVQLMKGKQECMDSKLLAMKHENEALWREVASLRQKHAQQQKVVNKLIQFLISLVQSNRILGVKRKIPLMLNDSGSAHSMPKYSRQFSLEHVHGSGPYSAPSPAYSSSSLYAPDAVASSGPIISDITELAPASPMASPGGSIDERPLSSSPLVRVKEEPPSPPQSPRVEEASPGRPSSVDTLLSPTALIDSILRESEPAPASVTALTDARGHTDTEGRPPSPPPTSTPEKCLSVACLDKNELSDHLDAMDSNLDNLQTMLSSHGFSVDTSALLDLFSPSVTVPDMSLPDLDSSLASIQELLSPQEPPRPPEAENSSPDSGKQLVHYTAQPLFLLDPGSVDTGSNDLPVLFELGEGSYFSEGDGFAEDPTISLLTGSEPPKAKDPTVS
In short: as §1

SPIC = molecular target: T8, SPIC (Homo sapiens, UniProt Q8N5J4 1-248); conditions: protein: recombinant; tags: N-terminal GST; dsDNA, one strand shown
T8 sequence: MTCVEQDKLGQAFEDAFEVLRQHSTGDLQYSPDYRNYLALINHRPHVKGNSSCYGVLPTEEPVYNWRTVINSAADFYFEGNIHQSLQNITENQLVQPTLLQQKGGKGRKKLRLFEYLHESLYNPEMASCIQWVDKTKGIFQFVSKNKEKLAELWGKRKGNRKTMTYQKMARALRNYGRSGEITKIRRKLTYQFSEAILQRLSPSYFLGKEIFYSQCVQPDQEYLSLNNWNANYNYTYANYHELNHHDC
In short: as §1

ELF4 = ELF4 (Homo sapiens, UniProt Q99607 1-663); conditions: protein: recombinant; tags: N-terminal GST; dsDNA, one strand shown
Chain of ELF4 (Q99607 whole entry): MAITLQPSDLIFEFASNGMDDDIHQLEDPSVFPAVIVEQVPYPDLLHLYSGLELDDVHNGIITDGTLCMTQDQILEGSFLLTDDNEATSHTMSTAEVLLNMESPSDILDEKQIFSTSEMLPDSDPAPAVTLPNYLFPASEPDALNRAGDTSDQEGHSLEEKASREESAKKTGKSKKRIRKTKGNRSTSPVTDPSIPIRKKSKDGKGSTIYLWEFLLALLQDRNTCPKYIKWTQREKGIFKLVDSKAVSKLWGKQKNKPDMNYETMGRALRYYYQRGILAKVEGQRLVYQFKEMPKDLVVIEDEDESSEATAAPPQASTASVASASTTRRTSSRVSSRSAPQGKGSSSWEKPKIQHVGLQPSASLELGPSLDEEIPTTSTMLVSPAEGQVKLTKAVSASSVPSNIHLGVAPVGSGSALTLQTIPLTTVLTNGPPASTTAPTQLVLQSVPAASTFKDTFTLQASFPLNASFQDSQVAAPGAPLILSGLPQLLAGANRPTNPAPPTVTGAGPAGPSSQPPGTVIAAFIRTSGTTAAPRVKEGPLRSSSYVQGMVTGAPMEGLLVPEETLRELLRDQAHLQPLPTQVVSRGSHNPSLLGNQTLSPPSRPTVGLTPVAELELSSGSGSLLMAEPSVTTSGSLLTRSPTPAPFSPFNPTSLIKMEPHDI
In short: as §1

ELK4 = molecular target: T9, ELK4 (Homo sapiens, UniProt P28324-2 1-405); conditions: protein: recombinant; tags: N-terminal GST; dsDNA, one strand shown
T9 sequence: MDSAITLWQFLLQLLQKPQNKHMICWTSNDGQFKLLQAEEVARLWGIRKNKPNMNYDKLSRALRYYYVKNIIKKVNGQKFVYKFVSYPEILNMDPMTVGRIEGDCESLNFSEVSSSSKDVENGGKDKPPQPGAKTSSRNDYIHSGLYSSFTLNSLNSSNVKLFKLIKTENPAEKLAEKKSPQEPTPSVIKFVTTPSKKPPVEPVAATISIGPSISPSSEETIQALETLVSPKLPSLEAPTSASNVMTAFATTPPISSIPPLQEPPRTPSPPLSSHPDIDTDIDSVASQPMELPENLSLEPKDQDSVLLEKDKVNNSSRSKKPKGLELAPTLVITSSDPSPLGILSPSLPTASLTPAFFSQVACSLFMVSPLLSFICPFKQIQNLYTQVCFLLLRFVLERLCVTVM
In short: as §1

ETV2 = molecular target: T10, ETV2 (Homo sapiens, UniProt O00321 1-342); conditions: protein: recombinant; tags: N-terminal GST; dsDNA, one strand shown
T10 sequence: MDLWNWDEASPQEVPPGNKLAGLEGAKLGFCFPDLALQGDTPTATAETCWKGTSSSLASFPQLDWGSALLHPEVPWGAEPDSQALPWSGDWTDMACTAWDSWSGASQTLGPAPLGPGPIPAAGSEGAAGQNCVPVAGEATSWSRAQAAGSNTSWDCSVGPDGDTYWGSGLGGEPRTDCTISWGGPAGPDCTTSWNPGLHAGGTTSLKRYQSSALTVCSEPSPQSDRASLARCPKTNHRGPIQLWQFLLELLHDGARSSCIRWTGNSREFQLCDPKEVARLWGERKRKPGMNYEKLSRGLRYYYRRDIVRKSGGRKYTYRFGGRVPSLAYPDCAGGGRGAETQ
In short: as §1

ELF3 = molecular target: T11, ELF3 (Homo sapiens, UniProt P78545 1-371); conditions: protein: recombinant; tags: N-terminal GST; dsDNA, one strand shown
T11 sequence: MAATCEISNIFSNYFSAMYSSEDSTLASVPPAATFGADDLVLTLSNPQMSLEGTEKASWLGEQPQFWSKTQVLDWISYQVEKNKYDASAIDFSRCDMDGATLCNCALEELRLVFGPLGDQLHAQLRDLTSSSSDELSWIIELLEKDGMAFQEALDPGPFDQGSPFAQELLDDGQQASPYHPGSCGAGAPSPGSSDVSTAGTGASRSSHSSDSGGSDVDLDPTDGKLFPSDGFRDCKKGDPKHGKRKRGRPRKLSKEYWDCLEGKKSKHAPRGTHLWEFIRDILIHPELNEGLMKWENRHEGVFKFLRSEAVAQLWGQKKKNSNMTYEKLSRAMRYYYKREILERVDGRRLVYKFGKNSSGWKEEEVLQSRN
In short: as §1

CRX = CRX (Homo sapiens, UniProt O43186 1-299); conditions: protein: recombinant; tags: N-terminal GST; dsDNA, one strand shown
Chain of CRX (O43186 whole entry): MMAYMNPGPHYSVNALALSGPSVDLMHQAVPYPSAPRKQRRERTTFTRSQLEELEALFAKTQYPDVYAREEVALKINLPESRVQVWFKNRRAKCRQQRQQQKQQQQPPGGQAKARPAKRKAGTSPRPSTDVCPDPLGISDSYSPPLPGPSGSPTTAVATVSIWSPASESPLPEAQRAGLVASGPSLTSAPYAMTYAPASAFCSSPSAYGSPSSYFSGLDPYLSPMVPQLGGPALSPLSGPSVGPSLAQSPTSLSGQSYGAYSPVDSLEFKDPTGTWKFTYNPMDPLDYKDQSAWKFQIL
In short: as §1

ETV1 = ETV1 (Homo sapiens, UniProt P50549 1-477); conditions: protein: recombinant; tags: N-terminal GST; dsDNA, one strand shown
Chain of ETV1 (P50549 whole entry): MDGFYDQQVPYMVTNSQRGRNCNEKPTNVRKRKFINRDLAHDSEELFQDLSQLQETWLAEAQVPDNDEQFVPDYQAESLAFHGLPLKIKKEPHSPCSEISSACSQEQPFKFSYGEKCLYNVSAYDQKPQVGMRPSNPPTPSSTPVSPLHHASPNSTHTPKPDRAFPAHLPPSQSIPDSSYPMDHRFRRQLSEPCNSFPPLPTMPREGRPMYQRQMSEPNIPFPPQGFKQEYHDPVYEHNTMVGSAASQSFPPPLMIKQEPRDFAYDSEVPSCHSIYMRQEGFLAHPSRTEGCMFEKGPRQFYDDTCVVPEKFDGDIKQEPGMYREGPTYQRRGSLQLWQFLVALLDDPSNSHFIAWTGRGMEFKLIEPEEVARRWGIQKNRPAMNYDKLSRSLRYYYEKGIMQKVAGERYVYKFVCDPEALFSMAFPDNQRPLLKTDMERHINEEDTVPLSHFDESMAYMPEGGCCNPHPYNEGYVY
In short: as §1

## TGATGA
FLI1
  binding signal: 1.38 fold enrichment (6-mer frequency, TF over GST control)
ELK1
  binding signal: 1.39 fold enrichment (6-mer frequency, TF over GST control)
GABPA
  binding signal: 1.46 fold enrichment (6-mer frequency, TF over GST control)
ERG
  binding signal: 1.28 fold enrichment (6-mer frequency, TF over GST control)
ELF1
  binding signal: 1.35 fold enrichment (6-mer frequency, TF over GST control)
EHF
  binding signal: 1.32 fold enrichment (6-mer frequency, TF over GST control)
SPI1
  binding signal: 1.2 fold enrichment (6-mer frequency, TF over GST control)
SPIB
  binding signal: 1.33 fold enrichment (6-mer frequency, TF over GST control)
ELK3
  binding signal: 1.28 fold enrichment (6-mer frequency, TF over GST control)
FEV
  binding signal: 1.25 fold enrichment (6-mer frequency, TF over GST control)
ETV5
  binding signal: 1.32 fold enrichment (6-mer frequency, TF over GST control)
HSF1
  binding signal: 1.16 fold enrichment (6-mer frequency, TF over GST control)
SPIC
  binding signal: 1.14 fold enrichment (6-mer frequency, TF over GST control)
ELF4
  binding signal: 1.44 fold enrichment (6-mer frequency, TF over GST control)
ELK4
  binding signal: 1.46 fold enrichment (6-mer frequency, TF over GST control)
ETV2
  binding signal: 1.33 fold enrichment (6-mer frequency, TF over GST control)
ELF3
  binding signal: 1.4 fold enrichment (6-mer frequency, TF over GST control)
CRX
  binding signal: 1.24 fold enrichment (6-mer frequency, TF over GST control)
ETV1
  binding signal: 1.27 fold enrichment (6-mer frequency, TF over GST control)
